Screen size: about 5,500 compounds; about 2,000 (36%) were called active. Inconclusive results (about 18%) are left out. Rule as the data show it: active = normalized growth mostly below about 0.91 (no sharp cut-off); inconclusive = no clear call, values can overlap the other calls; inactive = mostly above about 0.92. Some of the results follow.
Test: chemical genetic growth profiling, strain panel (AID 1159580);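 also: tested at 20 µM; growth read once vehicle control cultures reached saturation at 30 °C; 1 = growth at the plate median or of vehicle wells; lower values mean less growth of the strain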
Conditions: growth OD

Measured: normalized growth

CC(=O)N[C@@H](Cc1c[nH]c2ccccc12)C(=O)O
inactive: S. cerevisiae deletion strains, locus YJR075W, strain HOC1, hits give low values 1 | S. cerevisiae deletion strains, locus YKL009W, strain mrt4, hits give low values 0.981 | S. cerevisiae deletion strains, locus YKL068W, hits give low values 1.01 | S. cerevisiae deletion strains, locus YKL085W, strain MDH1 (second series), hits give low values 1.01 | S. cerevisiae deletion strains, locus YKL085W, strain MDH1, hits give low values 1.01 | S. cerevisiae deletion strains, locus YKL160W, strain elf1, hits give low values 0.962 | S. cerevisiae deletion strains, locus YKL190W, strain CNB1, hits give low values 1 | S. cerevisiae deletion strains, locus YKR001C, strain vps1, hits give low values 1.02 | S. cerevisiae deletion strains, locus YKR026C, strain gcn3, hits give low values 0.987 | S. cerevisiae deletion strains, locus YKR091W, strain srl3, hits give low values 0.977 | S. cerevisiae deletion strains, locus YLL001W, strain dnm1, hits give low values 0.983 | S. cerevisiae deletion strains, locus YLL026W, hits give low values 0.99 | S. cerevisiae deletion strains, locus YLL041C, strain sdh2, hits give low values 1 | S. cerevisiae deletion strains, locus YLR027C, strain aat2, hits give low values 0.994 | S. cerevisiae deletion strains, locus YLR039C, strain RIC1, hits give low values 1.02 | S. cerevisiae deletion strains, locus YLR058C, strain SHM2, hits give low values 1.01 | S. cerevisiae deletion strains, locus YLR102C, strain apc9, hits give low values 1.02 | S. cerevisiae deletion strains, locus YLR113W, strain HOG1, hits give low values 1 | S. cerevisiae deletion strains, locus YLR221C, strain rsa3, hits give low values 1.01 | S. cerevisiae deletion strains, locus YLR258W, strain gsy2, hits give low values 0.967 | S. cerevisiae deletion strains, locus YLR262C, strain YPT6 (second series), hits give low values 1.02 | S. cerevisiae deletion strains, locus YLR262C, strain YPT6, hits give low values 1.02 | S. cerevisiae deletion strains, locus YLR268W, strain sec22, hits give low values 1.04 | S. cerevisiae deletion strains, locus YLR320W, strain mms22, hits give low values 1.02 | S. cerevisiae deletion strains, locus YLR330W, strain CHS5, hits give low values 1.01 | S. cerevisiae deletion strains, locus YLR342W, strain FKS1 (second series), hits give low values 1.04 | S. cerevisiae deletion strains, locus YLR342W, strain FKS1, hits give low values 0.981 | S. cerevisiae deletion strains, locus YLR357W, strain rsc2, hits give low values 0.983 | S. cerevisiae deletion strains, locus YLR370C, strain arc18, hits give low values 0.995 | S. cerevisiae deletion strains, locus YLR371W, strain rom2, hits give low values 1.03 | S. cerevisiae deletion strains, locus YLR384C, strain iki3, hits give low values 0.984 | S. cerevisiae deletion strains, locus YLR418C, strain cdc73, hits give low values 1.07 | S. cerevisiae deletion strains, locus YML016C, strain PPZ1, hits give low values 1.01 | S. cerevisiae deletion strains, locus YML032C, strain rad52, hits give low values 1.02 | S. cerevisiae deletion strains, locus YML120C, strain ndi1, hits give low values 0.989 | S. cerevisiae deletion strains, locus YML124C, strain tub3, hits give low values 1.02 | S. cerevisiae deletion strains, locus YMR058W, strain fet3, hits give low values 0.988 | S. cerevisiae deletion strains, locus YMR078C, strain ctf18, hits give low values 1.02 | S. cerevisiae deletion strains, locus YMR125W, strain sto1, hits give low values 0.973 | S. cerevisiae deletion strains, locus YMR129W, hits give low values 0.976 | S. cerevisiae deletion strains, locus YMR205C, strain PFK2, hits give low values 0.985 | S. cerevisiae deletion strains, locus YMR223W, strain ubp8, hits give low values 1.02 | S. cerevisiae deletion strains, locus YMR231W, strain pep5, hits give low values 0.978 | S. cerevisiae deletion strains, locus YMR263W, strain SAP30, hits give low values 0.998 | S. cerevisiae deletion strains, locus YMR307W, strain GAS1, hits give low values 0.959 | S. cerevisiae deletion strains, locus YNL067W, strain RPL9B, hits give low values 1.01 | S. cerevisiae deletion strains, locus YNL071W, strain lat1, hits give low values 0.99 | S. cerevisiae deletion strains, locus YNL128W, strain TEP1, hits give low values 1.01 | S. cerevisiae deletion strains, locus YNL153C, strain GIM3, hits give low values 1.01 | S. cerevisiae deletion strains, locus YNL183C, strain NPR1, hits give low values 0.886 | S. cerevisiae deletion strains, locus YNL209W, strain ssb2, hits give low values 0.989 | S. cerevisiae deletion strains, locus YNL233W, strain BNI4, hits give low values 1.01 | S. cerevisiae deletion strains, locus YNL248C, strain rpa49, hits give low values 0.98 | S. cerevisiae deletion strains, locus YNL250W, strain rad50, hits give low values 1 | S. cerevisiae deletion strains, locus YNL271C, strain bni1, hits give low values 1.03 | S. cerevisiae deletion strains, locus YNL298W, strain CLA4, hits give low values 1.02 | S. cerevisiae deletion strains, locus YNL307C, strain MCK1, hits give low values 1.03 | S. cerevisiae deletion strains, locus YNL322C, strain KRE1 (second series), hits give low values 0.995 | S. cerevisiae deletion strains, locus YNL322C, strain KRE1, hits give low values 1 | S. cerevisiae deletion strains, locus YNR049C, strain mso1, hits give low values 0.959 | S. cerevisiae deletion strains, locus YNR052C, strain pop2, hits give low values 1.01 | S. cerevisiae deletion strains, locus YOL006C, strain TOP1, hits give low values 1.09 | S. cerevisiae deletion strains, locus YOL012C, strain htz1 0.924 | S. cerevisiae deletion strains, locus YOL147C, strain pex11, hits give low values 1.02 | S. cerevisiae deletion strains, locus YOR001W, strain rrp6, hits give low values 1.01 | S. cerevisiae deletion strains, locus YOR061W, strain CKA2, hits give low values 1.01 | S. cerevisiae deletion strains, locus YOR069W, strain VPS5, hits give low values 1 | S. cerevisiae deletion strains, locus YOR070C, strain gyp1, hits give low values 0.996 | S. cerevisiae deletion strains, locus YOR080W, strain dia2, hits give low values 0.986 | S. cerevisiae deletion strains, locus YOR083W, strain WHI5, hits give low values 0.97 | S. cerevisiae deletion strains, locus YOR106W, strain vam3, hits give low values 0.964 | S. cerevisiae deletion strains, locus YOR136W, strain idh2, hits give low values 1.01 | S. cerevisiae deletion strains, locus YOR144C, strain elg1, hits give low values 1.02 | S. cerevisiae deletion strains, locus YOR184W, strain ser1, hits give low values 1.02 | S. cerevisiae deletion strains, locus YOR231W, strain MKK1, hits give low values 0.994 | S. cerevisiae deletion strains, locus YOR265W, strain rbl2, hits give low values 1.01 | S. cerevisiae deletion strains, locus YOR270C, strain vph1, hits give low values 1.01 | S. cerevisiae deletion strains, locus YOR290C, strain snf2, hits give low values 0.974 | S. cerevisiae deletion strains, locus YOR316C, strain cot1, hits give low values 1.02 | S. cerevisiae deletion strains, locus YPL051W, strain arl3, hits give low values 0.989 | S. cerevisiae deletion strains, locus YPL055C, strain LGE1, hits give low values 1.01 | S. cerevisiae deletion strains, locus YPL078C, strain atp4, hits give low values 0.978 | S. cerevisiae deletion strains, locus YPL106C, strain sse1, hits give low values 0.949 | S. cerevisiae deletion strains, locus YPL240C, strain hsp82, hits give low values 1 | S. cerevisiae deletion strains, locus YPL241C, strain CIN2, hits give low values 1 | S. cerevisiae deletion strains, locus YPL256C, strain CLN2, hits give low values 0.99 | S. cerevisiae deletion strains, locus YPR119W, strain clb2, hits give low values 1.02 | S. cerevisiae deletion strains, locus YPR141C, strain kar3, hits give low values 1.02 | S. cerevisiae deletion strains, locus YPR163C, strain tif3, hits give low values 1.04 | S. cerevisiae deletion strains, locus YPR167C, strain met16, hits give low values 1.01 | S. cerevisiae deletion strains, strain wtn01, hits give low values 1.01 | S. cerevisiae strains, strain wild type, hits give low values 1

Source: PubChem BioAssay AID1159580 (chemical genetic matrix, 2015)
